Source: PubChem BioAssay
The source made the active and inactive calls.

Columns and labels:
[1] = small molecules captured by biotinylated probe aFSTL3 – biochemical, small-molecule microarray, fluorescence 635/667, stem cell growth factor project, primary screen (AID 1064); conditions: higher = more signal;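 further: measures binding of the biotinylated anti-FSTL3 antibody to printed compounds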
[2] = binders from COS7 lysate, DM2A8 probe, primary screen, torsin A project, cell lysate, small-molecule microarray, fluorescence 635/667 (AID 1065); conditions: higher = more signal, COS7 lysate expressing mutant human TOR1A
[3] = small molecules captured by biotinylated probe aFGF2 – biochemical, small-molecule microarray, fluorescence 635/667, stem cell growth factor project, primary screen (AID 1067); conditions: higher = more signal;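 further: measures binding of biotinylated aFGF2 protein to printed compounds on slides; z-score merges feature fluorescence and signal-to-noise across triplicate slides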
[4] = small molecules captured by biotinylated probe aFGF10 – biochemical, small-molecule microarray, fluorescence 635/667, stem cell growth factor project, primary screen (AID 1071); conditions: higher = more signal;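 further: score merges 667 nm spot intensity and signal to noise from triplicate slides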
[5] = target: Neurogenic locus notch homolog protein 2 (Homo sapiens) (UniProt Q04721); assay: small molecules binding Notch2 protein – biochemical, small-molecule microarray, 635 nm fluorescence, stem cell growth factors, primary screen (AID 1073); conditions: higher = more signal
[6] = target: Pro-neuregulin-1, membrane-bound isoform (Homo sapiens) (UniProt Q02297); assay: small molecules binding neuregulin-1 protein – biochemical, small-molecule microarray, fluorescence 635/667, psychiatric disease protein project, primary screen (AID 1075); conditions: NRG1 binding, 635 nm fluorescence, higher = more signal;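 further: score combines 667 nm spot fluorescence with signal to noise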
[7] = system: Neuregulin-1 EGF-like domain; assay: small molecules binding NRG1 EGF domain – biochemical, small-molecule microarray, 635 nm fluorescence, primary screen (AID 1081); conditions: higher = more signal;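 further: binding of the protein to compounds printed on small-molecule microarray slides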
[8] = FRG1 expression reporter modulators in myotubes – cell-based, C2C12 myotubes, firefly/Renilla luciferase, luminescence, FRG1 inhibition for FSHD, primary screen (AID 1084); conditions: FRG1 promoter luciferase, higher = more signal, called active from +8 up or from −8 down
[9] = small molecules captured by biotinylated probe aFST – biochemical, small-molecule microarray, fluorescence 635/667, stem cell growth factor project, primary screen (AID 1086); conditions: higher = more signal;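 further: score merges 667 nm fluorescence with signal-to-noise of each printed compound spot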
[10] = binders of probe aHhip on microarray, primary screen, stem cell growth factor project, biochemical, small-molecule microarray, fluorescence 635/667 (AID 1087); conditions: higher = more signal;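 further: score merges spot fluorescence at 667nm with spot signal to noise ratio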
[11] = system: PRMT1 (protein arginine N-methyltransferase 1); assay: small molecules binding arginine methyltransferase PRMT1 – biochemical, small-molecule microarray, 635 nm fluorescence, primary screen (AID 1088); conditions: higher = more signal;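 further: binding of Prmt1 protein to compounds spotted on small-molecule microarray slides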
[12] = growth effects on S. cerevisiae YJM789 – YJM789 clinical isolate, OD600, 24 h, basal, primary screen (AID 1089); conditions: higher = more signal, called active from +8 up or from −8 down;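 further: growth of clinical yeast isolate S. cerevisiae YJM 789 seeded 1000 cells per well; test concentration not given here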
[13] = S. pombe growth modifiers, basal conditions – strain 972, OD600, 24 h, no modulator, primary screen (AID 1090);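 further: basal condition with compound alone and no growth modifier present; test concentration not given here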; conditions: S. pombe 972 growth, higher = more signal, called active from +8 up or from −8 down
[14] = budding yeast growth modifiers under rapamycin – strain BY4716, OD600, 96 h, primary screen (AID 1091); further: test concentration not given here; conditions: S. cerevisiae BY4716 + rapamycin, higher = more signal, called active from +8 up or from −8 down
[15] = target: Torsin-1A-interacting protein 2 (Homo sapiens) (UniProt Q8NFQ8); assay: small molecules binding lysate-expressed LULL1 – cell lysate, human LULL1 lysate, 635/667 nm fluorescence, primary screen (AID 1092); conditions: small-molecule microarray, hLULL1 lysate binding, 635 nm fluorescence; higher = more signal;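 further: probe is lysate of COS7 cells overexpressing human LULL1; score merges per-feature 667 nm fluorescence with signal-to-noise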
[16] = optical density change of DRC41 E. coli – strain DRC41, OD650, 24 h, E. coli filamentation project, primary screen (AID 1093);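 further: MC1000 strain lacking acrAB efflux and sulA so SOS filamentation is blocked; test concentration not given here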; conditions: E. coli DRC41 growth, higher = more signal, called active from +8 up or from −8 down
[17] = probe aLefty2 binding to arrayed compounds – biochemical, biotinylated probe, 635/667 nm fluorescence, primary screen (AID 1094); conditions: small-molecule microarray, higher = more signal;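 further: score merges spot fluorescence near 667 nm with spot signal-to-noise ratio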
[18] = system: Noggin (protein binding on small-molecule microarray); assay: small molecules binding Noggin protein – biochemical, 635/667 nm fluorescence, primary screen (AID 1095); conditions: 635 nm fluorescence, higher = more signal;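 further: score merges 667 nm feature fluorescence with signal to noise over triplicate slides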
[19] = target: Neurogenic locus notch homolog protein 3 (Homo sapiens) (UniProt Q9UM47); assay: small molecules binding NOTCH3 protein – biochemical, 635/667 nm fluorescence, primary screen (AID 1096); conditions: small-molecule microarray, 635 nm fluorescence, higher = more signal
[20] = probe aEGFR binding to arrayed compounds – biochemical, biotinylated probe, 635/667 nm fluorescence, primary screen (AID 1097); conditions: small-molecule microarray, higher = more signal;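 further: probe is a biotinylated anti-EGFR antibody binding compounds printed on slides; score combines fluorescence near 667 nm and signal to noise of each spot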

Sequence of Neurogenic locus notch homolog protein 2 (Homo sapiens) (Q04721 whole entry, looked up, canonical isoform): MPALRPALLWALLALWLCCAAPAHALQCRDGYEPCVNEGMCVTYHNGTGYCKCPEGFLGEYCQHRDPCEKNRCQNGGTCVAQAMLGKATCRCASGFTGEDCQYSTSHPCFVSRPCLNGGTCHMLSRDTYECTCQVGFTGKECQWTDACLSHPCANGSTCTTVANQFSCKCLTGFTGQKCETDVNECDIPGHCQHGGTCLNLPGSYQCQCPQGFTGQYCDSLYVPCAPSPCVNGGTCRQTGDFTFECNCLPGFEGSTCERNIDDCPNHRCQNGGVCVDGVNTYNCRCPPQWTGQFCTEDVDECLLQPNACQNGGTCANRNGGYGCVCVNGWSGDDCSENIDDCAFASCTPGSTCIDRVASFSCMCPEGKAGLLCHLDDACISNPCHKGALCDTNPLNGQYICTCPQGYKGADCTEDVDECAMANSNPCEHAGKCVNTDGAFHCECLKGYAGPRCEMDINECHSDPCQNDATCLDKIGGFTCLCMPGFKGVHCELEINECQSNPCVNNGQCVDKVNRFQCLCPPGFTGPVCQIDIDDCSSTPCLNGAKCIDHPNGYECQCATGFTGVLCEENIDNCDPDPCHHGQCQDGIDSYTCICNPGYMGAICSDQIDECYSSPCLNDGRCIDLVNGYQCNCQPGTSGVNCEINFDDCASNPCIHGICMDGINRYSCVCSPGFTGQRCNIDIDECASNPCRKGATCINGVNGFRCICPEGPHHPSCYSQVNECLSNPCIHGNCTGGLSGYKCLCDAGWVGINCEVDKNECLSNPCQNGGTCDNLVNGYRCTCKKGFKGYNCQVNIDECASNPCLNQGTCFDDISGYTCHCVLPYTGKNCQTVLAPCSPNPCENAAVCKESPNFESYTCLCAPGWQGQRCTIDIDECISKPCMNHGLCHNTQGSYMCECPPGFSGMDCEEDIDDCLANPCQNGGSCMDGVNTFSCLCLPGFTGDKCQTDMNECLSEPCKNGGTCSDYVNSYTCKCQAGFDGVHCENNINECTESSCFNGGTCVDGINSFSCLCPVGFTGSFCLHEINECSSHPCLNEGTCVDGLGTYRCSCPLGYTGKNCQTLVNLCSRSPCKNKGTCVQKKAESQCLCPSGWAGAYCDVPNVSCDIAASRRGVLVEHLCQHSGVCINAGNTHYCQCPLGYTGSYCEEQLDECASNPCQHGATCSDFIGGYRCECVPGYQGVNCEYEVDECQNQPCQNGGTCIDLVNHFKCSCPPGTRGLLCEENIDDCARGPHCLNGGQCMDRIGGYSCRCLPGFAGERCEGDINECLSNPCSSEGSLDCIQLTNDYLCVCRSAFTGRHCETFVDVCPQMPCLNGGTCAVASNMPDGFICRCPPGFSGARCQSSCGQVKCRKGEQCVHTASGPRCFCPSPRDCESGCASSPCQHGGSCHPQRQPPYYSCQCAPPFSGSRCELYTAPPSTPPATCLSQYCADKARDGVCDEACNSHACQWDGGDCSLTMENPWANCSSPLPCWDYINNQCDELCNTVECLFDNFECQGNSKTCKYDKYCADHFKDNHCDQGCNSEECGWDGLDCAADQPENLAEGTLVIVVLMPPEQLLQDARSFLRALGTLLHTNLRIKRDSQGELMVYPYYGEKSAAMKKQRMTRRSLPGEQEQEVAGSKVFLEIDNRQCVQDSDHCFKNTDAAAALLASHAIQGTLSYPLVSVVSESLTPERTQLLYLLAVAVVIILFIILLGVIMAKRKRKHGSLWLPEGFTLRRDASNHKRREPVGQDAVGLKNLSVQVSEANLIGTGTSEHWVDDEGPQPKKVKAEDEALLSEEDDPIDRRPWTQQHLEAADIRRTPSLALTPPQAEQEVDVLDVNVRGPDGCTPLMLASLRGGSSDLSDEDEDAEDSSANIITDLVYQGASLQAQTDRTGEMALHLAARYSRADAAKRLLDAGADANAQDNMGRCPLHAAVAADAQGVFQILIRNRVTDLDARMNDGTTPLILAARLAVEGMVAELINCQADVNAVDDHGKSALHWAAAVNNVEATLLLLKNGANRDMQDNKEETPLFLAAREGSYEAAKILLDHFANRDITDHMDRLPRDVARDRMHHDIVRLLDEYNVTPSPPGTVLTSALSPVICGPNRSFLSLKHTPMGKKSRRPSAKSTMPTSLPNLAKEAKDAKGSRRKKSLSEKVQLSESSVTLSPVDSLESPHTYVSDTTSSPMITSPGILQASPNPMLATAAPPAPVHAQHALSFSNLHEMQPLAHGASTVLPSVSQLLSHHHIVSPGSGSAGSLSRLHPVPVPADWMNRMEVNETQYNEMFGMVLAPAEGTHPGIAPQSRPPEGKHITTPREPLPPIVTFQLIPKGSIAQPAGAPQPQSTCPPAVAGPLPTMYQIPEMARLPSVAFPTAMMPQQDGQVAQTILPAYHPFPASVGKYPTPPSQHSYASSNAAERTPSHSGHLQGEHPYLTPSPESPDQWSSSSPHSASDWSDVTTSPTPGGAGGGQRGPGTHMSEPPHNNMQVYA
Sequence of Neurogenic locus notch homolog protein 3 (Homo sapiens) (Q9UM47 whole entry, looked up): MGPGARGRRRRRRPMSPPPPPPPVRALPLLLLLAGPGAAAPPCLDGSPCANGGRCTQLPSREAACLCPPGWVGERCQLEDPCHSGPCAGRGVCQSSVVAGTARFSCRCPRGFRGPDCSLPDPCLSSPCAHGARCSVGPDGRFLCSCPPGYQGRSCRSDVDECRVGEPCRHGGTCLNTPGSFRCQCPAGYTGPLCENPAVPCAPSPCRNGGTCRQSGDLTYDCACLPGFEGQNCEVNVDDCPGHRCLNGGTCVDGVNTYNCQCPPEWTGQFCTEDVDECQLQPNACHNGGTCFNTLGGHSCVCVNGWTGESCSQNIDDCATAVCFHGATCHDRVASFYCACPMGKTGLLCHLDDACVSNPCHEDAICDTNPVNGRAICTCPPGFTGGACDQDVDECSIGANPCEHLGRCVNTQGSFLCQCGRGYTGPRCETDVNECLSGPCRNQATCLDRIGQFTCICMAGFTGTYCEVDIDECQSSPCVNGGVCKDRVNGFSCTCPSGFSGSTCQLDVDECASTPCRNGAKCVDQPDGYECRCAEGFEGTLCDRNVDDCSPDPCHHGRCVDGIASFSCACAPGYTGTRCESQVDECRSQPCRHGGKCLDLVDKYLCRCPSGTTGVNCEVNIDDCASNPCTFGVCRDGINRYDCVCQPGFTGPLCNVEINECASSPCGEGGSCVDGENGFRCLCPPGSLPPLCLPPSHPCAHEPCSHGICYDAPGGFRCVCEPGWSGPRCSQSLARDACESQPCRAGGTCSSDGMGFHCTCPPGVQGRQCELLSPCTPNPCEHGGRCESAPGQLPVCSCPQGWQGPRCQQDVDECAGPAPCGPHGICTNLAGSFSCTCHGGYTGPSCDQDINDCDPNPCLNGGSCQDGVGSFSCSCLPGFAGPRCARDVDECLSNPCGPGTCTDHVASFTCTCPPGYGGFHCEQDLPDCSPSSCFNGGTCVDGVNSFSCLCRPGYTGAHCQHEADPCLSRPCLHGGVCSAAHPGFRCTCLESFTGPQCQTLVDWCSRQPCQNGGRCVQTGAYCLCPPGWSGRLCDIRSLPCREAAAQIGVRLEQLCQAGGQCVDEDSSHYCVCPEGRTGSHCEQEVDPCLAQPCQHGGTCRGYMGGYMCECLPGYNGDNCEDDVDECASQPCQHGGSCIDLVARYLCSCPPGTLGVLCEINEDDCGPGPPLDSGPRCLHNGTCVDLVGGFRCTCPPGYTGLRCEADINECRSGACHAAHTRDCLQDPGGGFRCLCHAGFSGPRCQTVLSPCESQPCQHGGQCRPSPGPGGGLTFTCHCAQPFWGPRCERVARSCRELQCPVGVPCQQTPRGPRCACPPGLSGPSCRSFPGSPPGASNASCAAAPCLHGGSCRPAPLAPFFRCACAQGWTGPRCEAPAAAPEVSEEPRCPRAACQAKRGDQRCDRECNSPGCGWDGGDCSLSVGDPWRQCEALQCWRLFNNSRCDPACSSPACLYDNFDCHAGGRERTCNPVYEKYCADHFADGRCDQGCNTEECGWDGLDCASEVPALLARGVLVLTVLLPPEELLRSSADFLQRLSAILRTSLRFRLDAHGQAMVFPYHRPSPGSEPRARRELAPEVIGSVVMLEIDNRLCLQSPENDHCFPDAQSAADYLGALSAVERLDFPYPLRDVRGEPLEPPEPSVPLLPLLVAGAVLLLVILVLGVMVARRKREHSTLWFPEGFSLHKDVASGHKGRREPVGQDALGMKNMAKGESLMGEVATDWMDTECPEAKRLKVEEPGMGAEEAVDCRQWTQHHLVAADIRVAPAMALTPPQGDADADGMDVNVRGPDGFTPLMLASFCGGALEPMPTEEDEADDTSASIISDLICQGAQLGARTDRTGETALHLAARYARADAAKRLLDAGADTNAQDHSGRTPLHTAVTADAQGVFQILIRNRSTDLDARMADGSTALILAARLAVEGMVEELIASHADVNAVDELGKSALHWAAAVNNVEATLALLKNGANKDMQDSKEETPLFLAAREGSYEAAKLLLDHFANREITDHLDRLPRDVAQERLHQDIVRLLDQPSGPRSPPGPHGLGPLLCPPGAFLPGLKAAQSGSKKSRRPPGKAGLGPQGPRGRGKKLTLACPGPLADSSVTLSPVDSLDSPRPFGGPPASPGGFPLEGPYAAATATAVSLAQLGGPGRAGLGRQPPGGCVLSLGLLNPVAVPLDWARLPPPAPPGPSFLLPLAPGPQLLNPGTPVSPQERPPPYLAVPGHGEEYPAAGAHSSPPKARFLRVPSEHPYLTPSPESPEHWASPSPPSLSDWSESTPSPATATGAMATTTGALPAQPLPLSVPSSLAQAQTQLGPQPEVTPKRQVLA

| Compound | composite z-score [1] | composite z-score [2] | composite z-score [3] | composite z-score [4] | composite z-score [5] | composite z-score [6] | composite z-score [7] | z-score [8] | composite z-score [9] | composite z-score [10] | composite z-score [11] | z-score [12] | z-score [13] | z-score [14] | composite z-score [15] | z-score [16] | composite z-score [17] | composite z-score [18] | composite z-score [19] | composite z-score [20] |
| --- | --- | --- | --- | --- | --- | --- | --- | --- | --- | --- | --- | --- | --- | --- | --- | --- | --- | --- | --- | --- |
| C#CCN1[C@@H](Cc2ccccc2)C(=O)O[C@H](Cc2ccccc2)[C@@H]1/C=C/C1CC1 | -0.733 | 0.819 | -0.0807 | 0.289 | -0.271 | -0.151 | 0.86 | -3.46 (inactive) | 0.426 | 0.198 | -0.101 | 0.295 (inactive) | -0.361 (inactive) | 0.148 (inactive) | 1.14 | 0.855 (inactive) | -0.185 | 0.33 | 0.246 | -0.0422 |
| CC=CC(O)C1C=CC2C(=O)NC(=O)C2N1Nc1ccc(Cl)cc1Cl (stereo not given) | 0.389 | 0.453 | -0.0074 | 0.647 | 0.662 | 1.01 | 0.669 | 0.035 (inactive) | 0.114 | -0.0645 | -0.193 | -6.04 (inactive) | -2 (inactive) | 0.624 (inactive) | 2.28 | -1.13 (inactive) | 0.0598 | -0.376 | 0.0204 | -0.148 |
| COC(=O)[C@@]1(Cc2ccc(OC)cc2)[C@H]2c3cc(C(=O)N(C)C)[nH]c3C[C@H]2CN1C(=O)c1ccccc1 | -0.231 | -0.884 | 0.0992 | 0.304 | 0.793 | 0.882 | 0.977 | 1.04 (inactive) | 0.019 | -0.0905 | -0.614 | 0.0372 (inactive) | 1.15 (inactive) | 0.0745 (inactive) | 0.982 | 0.0515 (inactive) | 0.096 | -0.337 | 0.201 | -0.0594 |
| CO[C@H]1O[C@H](CO)[C@@H](OC(=O)Nc2ccc3c(c2)OCO3)[C@H](OC(=O)Nc2ccccc2-c2ccccc2)[C@H]1OC(=O)Nc1ccccc1-c1ccccc1 | 0.22 | 0.873 | 0.007 | 1.26 | 1.44 | 0.96 | 1.18 | 0.124 (inactive) | 0.189 | 0.0749 | 1.54 | 2.5 (inactive) | 2.11 (inactive) | 2.28 (inactive) | 3.35 | 0.566 (inactive) | 0.0164 | 0.546 | 0.624 | 0.29 |
| COC(=O)[C@H](Cc1ccc(O)cc1)N[C@@H](/C=C/C1CC1)[C@H](O)Cc1ccccc1 | -0.262 | 0.396 | -0.187 | 0.154 | 0.023 | -0.721 | -0.776 | -0.269 (inactive) | -0.437 | -0.0994 | 0.308 | 0.687 (inactive) | -0.813 (inactive) | 0.0393 (inactive) | -0.243 | -0.732 (inactive) | -0.251 | -0.0001 | -0.0155 | -0.0828 |
| COCCOC(=O)N1C(=O)[C@@]2(c3cc(C#CCNC(N)=O)ccc31)[C@H](C(=O)Nc1nc3ccccc3s1)[C@H]1C(=O)O[C@H](c3ccccc3)[C@H](c3ccccc3)N1[C@@H]2c1ccccc1OCCO | -0.35 | 0.578 | -0.0569 | 0.475 | 0.809 | 0.257 | 0.635 | 0.36 (inactive) | 0.71 | -0.102 | 1.56 | 0.236 (inactive) | 1.81 (inactive) | 3.17 (inactive) | 1.11 | 1.17 (inactive) | 0.146 | 1.14 | 0.907 | 0.359 |
| CC(C)N1C(=O)c2ccccc2[C@](C)(C(=O)NCC(F)(F)F)[C@@H]1c1ccc(CO)cc1 | 0.531 | -0.226 | -0.0698 | -1 | -0.334 | 0.583 | 0.107 | -0.229 (inactive) | -0.299 | -0.105 | -0.42 | -0.337 (inactive) | -0.837 (inactive) | -0.674 (inactive) | 1.64 | 0.537 (inactive) | 0.146 | -1.4 | -0.445 | -0.179 |
| CC(C)=CCCC=C(C)C(O)C1C=CC2C(=O)N(c3ccccc3)C(=O)C2N1Nc1ccc(C#N)cc1 (stereo not given) | 0.314 | 0.146 | 0.126 | 0.178 | 1.51 | 1.93 | 1.23 | -1.36 (inactive) | 0.257 | -0.382 | 1.38 | -1.67 (inactive) | 0.0768 (inactive) | 2.31 (inactive) | 3.3 | -1.24 (inactive) | -0.152 | 0.0542 | 1.01 | -0.0828 |
| C=CCOC(=O)[C@@H]1[C@H]2C(=O)O[C@H](c3ccccc3)[C@H](c3ccccc3)N2[C@H](c2ccc(OCCOC(=O)[C@H]3C[C@H]4C(=O)NCC(=O)N4[C@H]3c3cccc(OCCO)c3)cc2)[C@@]12C(=O)Nc1ccc(I)cc12 | -0.0708 | 0.727 | -0.0383 | -0.0265 | 0.593 | 1.16 | 1.23 | 0.779 (inactive) | 0.275 | -0.0296 | 1.54 | 0.787 (inactive) | 1.44 (inactive) | 3.6 (inactive) | 2.7 | 0.002 (inactive) | -0.0809 | 0.963 | 1.1 | 0.0712 |
| COCCOC(=O)N1C(=O)[C@@]2(c3cc(C#CCCO)ccc31)[C@H](C(N)=O)[C@H]1C(=O)O[C@H](c3ccccc3)[C@H](c3ccccc3)N1[C@@H]2c1ccccc1OCCO | -0.352 | 0.755 | -0.0579 | 0.658 | 1.11 | 1.43 | 1.19 | -0.96 (inactive) | 0.52 | 0.219 | 1.54 | 1.85 (inactive) | 1.17 (inactive) | 3.4 (inactive) | 2.15 | -0.497 (inactive) | 0.319 | 0.989 | 1.15 | 0.105 |
